Shown are actives, neighbours in structure and some others; about 0.93% of the full set was active somewhere.
MBNL1-CUG inh – inhibitors of human MBNL1 binding to CUG repeat RNA. TR-FRET MBNL1-His/biotin-(CUG)12 binding, 665/545 ratio. Potency, µM (highest dose often 57.5 µM), inactives show top-dose activity change, negative = inhibition, hits mostly inhibitors. hit rate 0.036% among 280,000. AID 2675; active = well fitted inhibition curve with a large enough effect in the signal ratio, with a control signal flat, not every such curve was filed as active; inconclusive = small, poorly fitted or top-dose-only effect, or effect the other way, or a change in a side signal; inactive = no such curve, though single readings can be large or run the other way; the % refers to the signal ratio; note: potency is the fitted concentration of half-maximal effect
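MBNL1-His + Biotin-(CUG)12, cpd titration 92 nM–58 uM; Tb anti-His Ab 0.055 ng/ul, SA-XL665 5 nM (final); 60 min RT; ratiometric 665/545 nm, Ex 340 nm; normalized to buffer and full-complex controls.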
PKM2 act – activators of human pyruvate kinase M2; purified PKM2, Kinase-Glo ATP luminescence, activation; response scale: 0% is enzyme alone, no compound; AID 1631; hit rate 0.34% among 260,000; P14618; Potency, µM (top dose mostly 57.5 µM), without a hit: at the highest dose activation, actives largely listed as activators; active = well fitted activation curve with a large enough effect; inconclusive = small, poorly fitted or top-dose-only effect; inactive = no such curve, though single readings can be large or run the other way; note: potency is the fitted concentration of half-maximal effect; nearly all actives have a fitted effect of over 55% in size
Target sequence (P14618 whole entry, looked up): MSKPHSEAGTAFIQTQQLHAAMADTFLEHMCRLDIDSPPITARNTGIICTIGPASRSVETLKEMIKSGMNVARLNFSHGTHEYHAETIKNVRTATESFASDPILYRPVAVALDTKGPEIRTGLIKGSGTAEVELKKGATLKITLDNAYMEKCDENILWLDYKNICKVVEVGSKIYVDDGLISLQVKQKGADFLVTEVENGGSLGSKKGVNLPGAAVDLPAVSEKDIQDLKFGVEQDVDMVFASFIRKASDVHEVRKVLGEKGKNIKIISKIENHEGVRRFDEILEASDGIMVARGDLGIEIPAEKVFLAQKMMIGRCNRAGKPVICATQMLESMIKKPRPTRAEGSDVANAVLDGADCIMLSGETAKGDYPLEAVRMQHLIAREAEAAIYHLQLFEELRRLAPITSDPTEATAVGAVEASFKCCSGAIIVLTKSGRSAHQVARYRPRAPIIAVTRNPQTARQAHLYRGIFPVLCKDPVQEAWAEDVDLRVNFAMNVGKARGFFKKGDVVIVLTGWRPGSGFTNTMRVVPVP
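Purified hPK-M2 (>95% pure) converted ADP (0.1 mM final) to ATP with 0.5 mM PEP in 50 mM imidazole pH7.2, KCl, MgCl2, Tween 20, BSA; 1 h at room temperature. ATP detected by Kinase-Glo luminescence.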
Six1-Eya2 inh – Six1/Eya2 interaction inhibition | Q15475+O00167 | AlphaScreen GST-Six1/His-Eya2 binding, biochemical; active compounds read low | activity change, % (test concentration not listed) | hit rate 0.56% among 360,000
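GST-Six1 + His-Eya2 (5X stock: 250/500 nM); Tris pH 8.0, 300 mM NaCl, 0.05% BSA, 0.02% Tween 20; GSH donor/Ni acceptor beads; 1 h 37 °C dark; AlphaScreen readout.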
CtBP-E1A blk – CtBP/E1A binding inhibition; AlphaScreen GST-E1A/His-CtBP binding, 1536-well; active compounds read low; activity change, % (concentration not given with the values); hit rate 0.49% among 340,000; AID 651724
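In 5 uL wells, 23 nL compound meets equimolar GST-E1A and His-CtBP (5X stock 125 nM each) for 2 h, 37 °C. Beads (5X, 50 ug/mL) then 1 h, 37 °C, dark.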
The depositor's hits bear a star; u = inconclusive; x = not tested or not shown; [ ] = remark or other dose. Cut-off read from the data, not from the text of the source, unless noted: active = activity change below about -65%; inconclusive = mostly about -30% to -63%; inactive = weaker than that. % is set by controls: 0 for no effect and ±100 for the full control effect.

SMILES	MBNL1-CUG inh	PKM2 act	Six1-Eya2 inh	CtBP-E1A blk
Cc1nc(NCc2ccccc2)c2nc(-c3ccccc3)n(CC(C)(C)CN(C)C)c2n1	x	-9%	x	x
C/C(=N\NC(=O)c1c[nH]c2ccccc12)c1ccc(C)o1	2%	4%	-79*	-86*
Cc1cccnc1C(NC(=O)C1CCN(Cc2ccc(Oc3ccccc3)cc2)CC1)c1ccc(F)cc1 (configuration not stated)	x	x	-23	-23
COc1cc(F)ccc1-c1csc(C(C)(O)c2ccc(F)c(F)c2)n1 (configuration not stated)	x	x	1	5
COC(=O)c1ccc(C(NC(=O)OCc2ccccc2)/C(C)=C/[C@@H](C)C(=O)NCc2nc3ccccc3s2)cc1 (some centres not stated)	x	0%	x	x
Cc1nc(C)c(C(=O)N/N=C/c2c[nH]c3ccccc23)s1	5%	-6%	-12	-9
Cc1cccc(NC(=O)CSc2cccc3cccnc23)c1	35%	2%	-81*	x
C[C@@H]1CCCCO[C@H](CN(C)C(=O)Nc2ccc3c(c2)OCO3)[C@H](C)CN([C@@H](C)CO)C(=O)c2cc(NS(=O)(=O)c3ccc(Cl)cc3)ccc2O1	x	x	-2	-13
COC(=O)c1cccc(Nc2nc(-c3cccnc3)nc3ccccc23)c1	-6%	-2%	-15	-29
O=C(Nc1cccc(C(F)(F)F)c1)Nc1nnc([C@@H]2C[C@H](O)[C@@H](CO)O2)s1	x	x	1	3
O=C(CSc1nc(-c2ccc(F)cc2)nc2c1Cc1ccccc1O2)Nc1ccc(C(=O)O)cc1	3%	u	-24	-12
Cc1ccc(/C(N)=N/OC(=O)Cc2cccc3ccccc23)cc1	-2%	25µM*	29	0
CCCOc1ccc(Br)cc1-c1cc(-c2ccc(Cl)cc2)[nH]c1-c1ccncc1	x	-2%	x	x
O=C(Nc1nc(-c2ccccn2)cs1)c1ccc([N+](=O)[O-])o1	21%	0%	-73*	-92*
Cc1cccc(NC(=O)c2ccccc2NC(=O)C2CCCCC2)c1C	3%	28µM*	0	-1
Cc1ccc(Nc2nnc(SCc3cc(=O)n4cc(C)ccc4n3)s2)cc1	u	5%	-23	-67*
COc1ccc(C(=O)Nc2ccccc2C(=O)Nc2ccccc2C(=O)O)cc1	-11%	-2%	-66*	-77*
CCCCc1nc2c(c3c1C[C@H](C)OC3)CN(S(=O)(=O)c1ccc(NC(C)=O)cc1)CC2	x	-8%[11.5 µM]	x	x
O=C(Nc1c(-c2ccc(Cl)cc2)[nH][nH]c1=O)c1ccc(Br)cc1	x	x	-6	1
Cc1cc(C)c2cc(C#N)c(NCCCNC(=O)c3cccnc3)nc2c1	x	x	-4	0
c1ccc(CNCCN2CCNCC2)nc1	-7%	-9%	-86*	-72*
C[C@H]1CCCCO[C@H](CN(C)Cc2ccc(C(=O)O)cc2)[C@@H](C)CN([C@@H](C)CO)C(=O)c2cc(NS(=O)(=O)c3cn(C)cn3)ccc2O1	x	x	8	5
C/C=C(\C)C(=O)N1CC2(CC(c3cccc(NC(=O)COc4ccc(Cl)cc4)c3)=NO2)C[C@@H]1C(N)=O (some centres not stated)	3%	2%	9	0
Cc1ccc(SCCC(=O)N2CCN(S(=O)(=O)c3ccccc3)CC2)cc1	x	x	-6	9
CCn1c(C)nc2cc(C(=O)N/N=C/c3ccccc3)ccc21	5%	-2%	-14	-23
SMILES	MBNL1-CUG inh	PKM2 act	Six1-Eya2 inh	CtBP-E1A blk
Cc1nc(C)c(C(=O)N/N=C/c2cc(Br)ccc2O)s1	5%	-7%	u	-84*
COc1cc(/C=N/Nc2nc(C)nc3c2cnn3-c2ccccc2)ccc1O	-10%	-1%	-67*	-77*
COc1cccc(/C=N/NC(=O)c2ccc([N+](=O)[O-])cc2Cl)c1O	u	-3%	-89*	-88*
Cc1cccc(NC2=C/C(=N/S(=O)(=O)c3cccs3)c3ccccc3C2=O)c1	u	-2%	-23	u
COC(=O)C1=C(C(=O)OC)[C@@H]2N(Cc3ccccc3)c3ccccc3[C@@]23C[C@@H](C(=O)OC)N(S(=O)(=O)c2ccc(C#N)cc2)C3=N1	x	-8%[11.5 µM]	x	x
CCOC(=O)c1sc2nc(OCc3cccnc3)cc(C)c2c1N	x	x	-15	-5
O=C(CCl)N1CCN(S(=O)(=O)c2ccc3ccccc3c2)CC1	4%	13µM*	6	5
COC(=O)N/N=C/c1ccc(OC(=O)/C=C/c2ccco2)cc1	x	-3%	u	-71*

Bioassay records deposited in PubChem BioAssay by National Center for Advancing Translational Sciences (NCATS).
